Experimental data reported in PubChem BioAssay (Tox21).
Inconclusive results are not listed. Activity calls are given as the source filed them. Unless noted, the call rests on the fitted dose curve.

How the values were obtained:
[1] = Nuclear factor erythroid 2-related factor 2/antioxidant responsive element (Nrf2/ARE) small molecule agonists: qHTS cell viability counter screen in human keratinocytes (AID 1919968; active means well fitted curve in the direction sought with a large enough effect in the repeat runs; an effect the other way counts as inactive or inconclusive; further: nearly all actives have a fitted effect of over 55% in size)
Summary of the method: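 KeratinoSens HaCaT cells, 1,500/well, preincubated 5 h, then exposed to compounds in DMSO for 23 h at 37 C/5% CO2. Viability read as CellTiter-Fluor fluorescence after 1 h, in the same wells as the ARE-luciferase read.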

[2] = Nuclear factor erythroid 2-related factor 2/antioxidant responsive element (Nrf2/ARE) small molecule agonists: luciferase reporter gene qHTS assay in human keratinocytes (AID 1919969); further: nearly all actives have a fitted effect of over 35% in size
[3] = molecular target: Gonadotropin-releasing hormone receptor (Homo sapiens) (UniProt P30968); assay: Human gonadotropin-releasing hormone receptor (GnRHR) small molecule agonists, calcium flux assay in GnRHR-HEK293 cells (AID 1920063); further: nearly all actives have a fitted effect of over 35% in size
Gonadotropin-releasing hormone receptor (Homo sapiens), sequence (P30968 whole entry, looked up): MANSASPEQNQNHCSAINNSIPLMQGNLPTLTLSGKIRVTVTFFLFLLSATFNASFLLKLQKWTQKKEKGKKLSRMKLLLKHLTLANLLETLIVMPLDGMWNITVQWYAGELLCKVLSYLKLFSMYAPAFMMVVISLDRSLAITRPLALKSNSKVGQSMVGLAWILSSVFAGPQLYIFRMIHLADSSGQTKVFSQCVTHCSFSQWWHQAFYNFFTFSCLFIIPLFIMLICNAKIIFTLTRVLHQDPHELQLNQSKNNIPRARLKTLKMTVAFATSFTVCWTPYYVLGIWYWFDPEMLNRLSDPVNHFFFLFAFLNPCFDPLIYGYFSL
Summary of the method: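 HEK293 cells stably expressing human GnRHR were dye-loaded for 1 h at 37 C. Compound was added in agonist mode and fluorescence (Ex/Em 480/540) recorded kinetically for 3 min. Fifteen concentrations, triplicates.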

[4] = molecular target: KiSS-1 receptor (Homo sapiens) (UniProt Q969F8); assay: Human kisspeptin (KISS1R) small molecule agonists, calcium flux assay in KISS1R-HEK293 cells (AID 1920064; active means well fitted curve in the direction sought with a large enough effect in the repeat runs; an effect the other way counts as inactive or inconclusive)
KiSS-1 receptor (Homo sapiens), sequence (Q969F8 whole entry, looked up): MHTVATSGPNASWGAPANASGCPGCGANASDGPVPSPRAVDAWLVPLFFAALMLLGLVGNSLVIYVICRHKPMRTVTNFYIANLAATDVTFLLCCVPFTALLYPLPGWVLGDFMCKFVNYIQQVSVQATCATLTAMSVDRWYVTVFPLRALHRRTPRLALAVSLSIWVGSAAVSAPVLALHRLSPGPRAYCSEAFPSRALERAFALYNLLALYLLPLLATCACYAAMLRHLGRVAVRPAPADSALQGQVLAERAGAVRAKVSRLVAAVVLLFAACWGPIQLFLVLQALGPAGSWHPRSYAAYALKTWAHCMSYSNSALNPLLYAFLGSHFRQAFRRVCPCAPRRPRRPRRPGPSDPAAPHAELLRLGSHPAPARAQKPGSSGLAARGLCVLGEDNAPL
Summary of the method: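 HEK293 cells stably expressing human KISS1R were loaded with calcium dye for 1 h at 37 C, then given compound; fluorescence (Ex/Em 480/540) was read kinetically for 3 min. Fifteen concentrations, triplicate.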

[5] = G protein-coupled receptor (GPCR) small molecule agonists, calcium flux assay: HEK293 wild type cell line counter screen (AID 1920065)
Summary of the method: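 Wild-type HEK293 cells plated 18 h, loaded with calcium dye 1 h at 37 C, then compounds added in agonist mode (ATP as positive control). Kinetic fluorescence Ex/Em 480/540 recorded 3 min at 1 sec intervals; 15 concentrations, triplicate.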

[6] = p53 small molecule agonists, cell-based qHTS assay with human liver microsomes (AID 1963577);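 further: p53 response element beta-lactamase reporter cells with liver microsomes plus NADPH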
Summary of the method: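 With metabolic activation: human liver microsomes (0.5 mg/mL final) plus NADPH (0.5 mg/mL final) added alongside compounds to p53RE-bla cells; 16 h 37 C exposure; beta-lactamase read by LiveBLAzer fluorescence.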

[7] = p53 small molecule agonists, cell-based qHTS assay with rat liver microsomes (AID 1963578)
Summary of the method: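 Metabolic activation by rat liver microsomes and NADPH, each 0.5 mg/mL final, added right after compounds to p53RE-bla reporter cells (4,000/well, plated 5 h earlier). 16 h at 37 C, then LiveBLAzer substrate for 2 h at room temperature in the dark; fluorescence read-out.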

[8] = p53 small molecule agonists, cell-based qHTS assay with human liver microsomes: qHTS cell viability counter screen (AID 1963579); further: nearly all actives have a fitted effect of over 45% in size
Summary of the method: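 Metabolic activation used human liver microsomes and NADPH, both 0.5 mg/mL final, over 16 hours at 37 C on p53RE-bla cells (4,000/well). Cytotoxicity measured by CellTiter-Glo luminescence, 30 min at room temperature.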

[9] = p53 small molecule agonists, cell-based qHTS assay with rat liver microsomes: qHTS cell viability counter screen (AID 1963580); further: nearly all actives have a fitted effect of over 45% in size
Summary of the method: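 Viability is assessed in parallel with the p53 reporter read: HCT-116 p53RE-bla cells receive compounds plus rat microsomes and NADPH (0.5 mg/mL final apiece), incubate 16 h at 37 C, and then CellTiter-Glo luminescence is recorded.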

[10] = p53 small molecule agonists, cell-based qHTS assay: qHTS cell viability counter screen (AID 1963581); further: nearly all actives have a fitted effect of over 45% in size
Summary of the method: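 p53RE-bla HCT-116 cells, compounds added 5 h after plating and incubated 16 h at 37 C. Cytotoxicity measured in the same wells as intracellular ATP by CellTiter-Glo luminescence after 30 min at room temperature.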

[11] = p53 small molecule agonists, cell-based qHTS assay (AID 1963582; active means well fitted activation curve with a large enough effect in the signal ratio in the repeat runs, not every such curve was filed as active; the % refers to the signal ratio)
Summary of the method: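 p53RE-bla reporter cells, compounds added in DMSO after 5 h plating, incubated 16 h at 37 C. Beta-lactamase read via 2 h room-temperature LiveBLAzer B/G FRET substrate, fluorescence intensity.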

[12] = molecular target: 5-hydroxytryptamine receptor 2A (Homo sapiens) (UniProt P28223); assay: 5-hydroxytryptamine receptor 2A (HTR2A) small molecule antagonists, cell-based qHTS assay (AID 1963586); further: nearly all actives have a fitted effect of over 45% in size
5-hydroxytryptamine receptor 2A (Homo sapiens), sequence (P28223 whole entry, looked up): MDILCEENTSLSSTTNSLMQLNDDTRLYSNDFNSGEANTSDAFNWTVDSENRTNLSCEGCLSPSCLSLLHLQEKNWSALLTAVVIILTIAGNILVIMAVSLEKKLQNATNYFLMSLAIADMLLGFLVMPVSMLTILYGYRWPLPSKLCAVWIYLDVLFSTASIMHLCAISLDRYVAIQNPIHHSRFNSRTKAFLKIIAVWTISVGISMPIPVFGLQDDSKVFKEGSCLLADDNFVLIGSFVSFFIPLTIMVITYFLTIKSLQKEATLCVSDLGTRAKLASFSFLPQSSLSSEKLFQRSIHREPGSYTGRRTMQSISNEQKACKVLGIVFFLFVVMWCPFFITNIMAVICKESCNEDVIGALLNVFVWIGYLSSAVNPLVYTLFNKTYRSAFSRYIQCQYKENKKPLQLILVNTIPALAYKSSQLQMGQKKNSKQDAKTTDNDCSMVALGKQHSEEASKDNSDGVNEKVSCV
Summary of the method: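 Antagonist-mode intracellular calcium assay: DOI (4 nM) added after 5 min compound pre-incubation at room temperature to dye-loaded HTR2A-CHO cells. Fluorescence followed for 3 min, sampled every second.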

[13] = molecular target: 5-hydroxytryptamine receptor 2A (Homo sapiens) (UniProt P28223); assay: 5-hydroxytryptamine receptor 2A (HTR2A) small molecule agonists, cell-based qHTS assay (AID 1963587); further: nearly all actives have a fitted effect of over 30% in size
Summary of the method: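 CHO cells stably expressing human HTR2A, plated 18 h, loaded with calcium dye 1 h at 37 C. Agonist mode: compounds added and intracellular calcium fluorescence recorded kinetically for 2 min at 1 sec intervals.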

[14] = molecular target: Muscarinic acetylcholine receptor M1 (Homo sapiens) (UniProt P11229); assay: Cholinergic receptor muscarinic 1 (CHRM1) small molecule antagonists, cell-based qHTS assay (AID 1963588); further: nearly all actives have a fitted effect of over 40% in size
Muscarinic acetylcholine receptor M1 (Homo sapiens), sequence (P11229 whole entry, looked up): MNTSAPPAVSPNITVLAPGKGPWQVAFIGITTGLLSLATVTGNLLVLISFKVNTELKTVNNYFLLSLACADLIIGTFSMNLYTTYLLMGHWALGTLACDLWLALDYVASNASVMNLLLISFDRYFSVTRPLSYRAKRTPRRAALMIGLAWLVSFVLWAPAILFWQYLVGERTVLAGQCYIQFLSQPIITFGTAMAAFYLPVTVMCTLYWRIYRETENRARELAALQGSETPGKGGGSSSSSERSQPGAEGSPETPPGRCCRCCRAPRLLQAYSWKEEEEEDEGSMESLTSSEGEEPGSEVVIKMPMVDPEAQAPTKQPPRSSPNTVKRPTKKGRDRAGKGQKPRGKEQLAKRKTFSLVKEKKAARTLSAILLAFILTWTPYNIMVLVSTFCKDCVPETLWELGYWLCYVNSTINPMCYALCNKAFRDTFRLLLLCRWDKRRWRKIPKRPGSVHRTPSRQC
Summary of the method: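 CHRM1-CHO calcium-flux assay, antagonist mode. Cells were seeded 18 h, dye-loaded 1 h at 37 C and given compound for 5 min at RT, then acetylcholine was added at 50nM. FDSS fluorescence was read 3 min; 15 concentrations, three runs.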

[15] = molecular target: Muscarinic acetylcholine receptor M1 (Homo sapiens) (UniProt P11229); assay: Cholinergic receptor muscarinic 1 (CHRM1) small molecule agonists, cell-based qHTS assay (AID 1963589); further: nearly all actives have a fitted effect of over 35% in size
Summary of the method: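 CHO cells stably expressing human CHRM1 were loaded with calcium dye for 1 h at 37 C, then compound was added in agonist mode. Intracellular calcium fluorescence was followed kinetically at 1 s intervals. Fifteen concentrations were tested in three independent runs.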

[16] = cAMP Responsive Elements (CRE) small molecule agonists, cell-based qHTS assay (AID 1963590)
Summary of the method: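 CRE-bla HEK 293T cells, 2,000/well in DMEM with 10% dialyzed FBS and 25 mM HEPES, pre-incubated 18 h at 37 C, then exposed to compound 3 h at 37 C. Beta-lactamase reporter read with LiveBLAzer B/G FRET substrate after 2 h at room temperature.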

[17] = cAMP Responsive Elements (CRE) small molecule antagonists, cell-based qHTS assay (AID 1963591; active means well fitted inhibition curve with a large enough effect in the signal ratio in the repeat runs, not every such curve was filed as active; the % refers to the signal ratio)
Summary of the method: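 CRE-bla HEK293T cells plated 18 h, then given compound plus NKH477 at 0.25 uM final for 3 h at 37C. Beta-lactamase reporter read with LiveBLAzer B/G FRET substrate after 2 h at room temperature.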

[18] = molecular target: Beta-2 adrenergic receptor (Homo sapiens) (UniProt P07550); assay: Adrenergic beta2 receptor (ADRB2) small molecule antagonists, cell-based qHTS assay (AID 1963592); further: series mostly up to about 92 µM; nearly all actives have a fitted effect of over 50% in size
Beta-2 adrenergic receptor (Homo sapiens), sequence (P07550 whole entry, looked up): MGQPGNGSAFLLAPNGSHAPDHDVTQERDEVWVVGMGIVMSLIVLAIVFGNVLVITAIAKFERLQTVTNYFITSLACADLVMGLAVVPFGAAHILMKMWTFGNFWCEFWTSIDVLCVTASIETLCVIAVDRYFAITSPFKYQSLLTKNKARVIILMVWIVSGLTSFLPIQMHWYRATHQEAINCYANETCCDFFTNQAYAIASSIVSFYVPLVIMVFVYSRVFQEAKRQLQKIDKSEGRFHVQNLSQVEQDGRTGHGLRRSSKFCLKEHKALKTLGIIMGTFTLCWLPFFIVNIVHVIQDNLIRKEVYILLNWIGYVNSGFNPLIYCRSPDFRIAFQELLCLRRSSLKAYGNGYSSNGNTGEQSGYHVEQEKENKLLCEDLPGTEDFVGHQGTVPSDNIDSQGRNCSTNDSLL
Summary of the method: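 Cells (CHO, stable ADRB2 overexpression) incubated 18-20hr at 37C; compounds added from DMSO; agonist mix (1nM isoproterenol, 100uM IBMX, 25uM Ro-20-1724) added; 0.5hr RT; d2-cAMP and anti-cAMP-cryptate added; 1hr RT; 665/615 nm read.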

[19] = molecular target: D(2) dopamine receptor (Homo sapiens) (UniProt P14416); assay: Dopamine D2 receptor (DRD2) small molecule antagonists, cell-based qHTS assay (AID 1963595; active means well fitted inhibition curve with a large enough effect in the signal ratio in the repeat runs, with a control signal flat; the % refers to the signal ratio)
D(2) dopamine receptor (Homo sapiens), sequence (P14416 whole entry, looked up): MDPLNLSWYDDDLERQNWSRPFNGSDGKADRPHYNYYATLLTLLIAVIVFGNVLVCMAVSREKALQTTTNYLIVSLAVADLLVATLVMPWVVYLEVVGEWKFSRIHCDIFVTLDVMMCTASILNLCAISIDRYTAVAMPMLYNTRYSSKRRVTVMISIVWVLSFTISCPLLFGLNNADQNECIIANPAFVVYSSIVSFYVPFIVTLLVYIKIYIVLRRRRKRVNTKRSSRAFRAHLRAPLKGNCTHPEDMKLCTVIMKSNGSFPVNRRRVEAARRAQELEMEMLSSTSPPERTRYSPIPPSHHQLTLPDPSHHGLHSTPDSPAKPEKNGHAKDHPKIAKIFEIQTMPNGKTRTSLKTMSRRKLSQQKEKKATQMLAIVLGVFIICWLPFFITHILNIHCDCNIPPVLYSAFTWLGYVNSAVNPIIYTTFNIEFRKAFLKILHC
Summary of the method: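 HEK293 cells stably expressing DRD2 were preincubated with 0.1 mM Ro20-1724, then with compound for 10 min at room temperature. Cells were stimulated with 200 nM NKH477 plus 12 nM quinpirole for 30 min, and cAMP was read by HTRF.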

[20] = molecular target: D(2) dopamine receptor (Homo sapiens) (UniProt P14416); assay: Dopamine D2 receptor (DRD2) small molecule agonists, cell-based qHTS assay (AID 1963594); further: nearly all actives have a fitted effect of over 35% in size
Summary of the method: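 HEK293 cells stably expressing human DRD2, pre-treated with PDE inhibitor Ro20-1724 (0.1 mM final) and compound 10 min at room temperature, then stimulated with NKH477 (200nM […]) for 30 min. cAMP read by HTRF (665/620 nm).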
On the % scale 0 is the no-effect control and ±100 the full control effect.

O=S(=O)(O)CCO
inactive: Potency [1] | Potency [2] | Potency [3] | outcome [4] | outcome [5] | Potency [6] | Potency [7] | Potency [8] | Potency [9] | Potency [10] | Potency [11] | Potency [12] | Potency [13] | Potency [14] | Potency [15] | Potency [16] | Potency [17] | Potency [18] | Potency [19]

O=C(O)c1ccc(Cl)cc1Cl
inactive: Potency [1] | Potency [2] | Potency [3] | outcome [4] | outcome [5] | Potency [6] | Potency [7] | Potency [8] | Potency [9] | Potency [10] | Potency [11] | Potency [12] | Potency [13] | Potency [14] | Potency [15] | Potency [16] | Potency [17] | Potency [18] | Potency [20] | Potency [19]

CCC(C)c1nccnc1OC (configuration not stated)
inactive: Potency [1] | Potency [2] | Potency [3] | outcome [4] | outcome [5] | Potency [6] | Potency [7] | Potency [8] | Potency [9] | Potency [10] | Potency [11] | Potency [12] | Potency [13] | Potency [14] | Potency [15] | Potency [16] | Potency [17] | Potency [20] | Potency [19]

COc1cc(C(C)C)ccc1C
inactive: activity change, negative = cytotoxicity [1] 2.71% [at 19 µM] | activity, positive = activation [2] 17.4% [at 19 µM] | activity change [3] 0.369% [at 11.8 µM, stronger effect = higher value] | activation [4] 3.09% [at 15.8 µM] | activation [5] -0.338% [at 11.8 µM] | activation [6] -9.12% [at 13.5 µM] | activation [7] 0.156% [at 13.6 µM] | activity change, negative = cytotoxicity [8] -0.449% [at 13.5 µM] | activity change, negative = cytotoxicity [9] 0.485% [at 13.5 µM] | activity change, negative = cytotoxicity [10] -2.99% [at 13.5 µM] | activation [11] -3.2% [at 13.5 µM] | activity, negative = inhibition [12] -13.4% [at 12.7 µM] | activation [13] 0.168% [at 15.9 µM] | activity, negative = inhibition [14] 8.74% [at 12.6 µM] | activation [15] -0.0401% [at 15.8 µM] | activation [16] -1.07% [at 19 µM] | activity change, negative = inhibition [17] -0.604% [at 18.9 µM] | activity change, negative = inhibition [18] -2.77% [at 19 µM] | activation [20] -1.89% [at 19 µM] | activity change, negative = inhibition [19] 15.4% [at 18.9 µM]

CC(=O)Nc1ccc(S(N)(=O)=O)cc1
inactive: Potency [1] | Potency [2] | Potency [3] | outcome [4] | outcome [5] | Potency [6] | Potency [7] | Potency [8] | Potency [9] | Potency [10] | Potency [11] | Potency [12] | Potency [13] | Potency [14] | Potency [15] | Potency [16] | Potency [17] | Potency [18] | Potency [19]

Cc1cscn1
inactive: Potency [1] | Potency [2] | Potency [3] | outcome [4] | outcome [5] | Potency [6] | Potency [7] | Potency [8] | Potency [9] | Potency [10] | Potency [11] | Potency [12] | Potency [13] | Potency [14] | Potency [15] | Potency [16] | Potency [17] | Potency [18] | Potency [20] | Potency [19]
